# Rtt109 HAT inh = blocks Candida albicans Rtt109/Vps75 acetyltransferase activity | hit rate 0.16% among 330,000 | purified Rtt109/Vps75, ThioGlo CoA-SH fluorescence, 4 h | Q5AAJ8 | AID 540336 | inhibition, % at 34.9 µM;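 active = inhibition of at least 50% in every replicate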
# Target sequence (Q5AAJ8 whole entry, looked up): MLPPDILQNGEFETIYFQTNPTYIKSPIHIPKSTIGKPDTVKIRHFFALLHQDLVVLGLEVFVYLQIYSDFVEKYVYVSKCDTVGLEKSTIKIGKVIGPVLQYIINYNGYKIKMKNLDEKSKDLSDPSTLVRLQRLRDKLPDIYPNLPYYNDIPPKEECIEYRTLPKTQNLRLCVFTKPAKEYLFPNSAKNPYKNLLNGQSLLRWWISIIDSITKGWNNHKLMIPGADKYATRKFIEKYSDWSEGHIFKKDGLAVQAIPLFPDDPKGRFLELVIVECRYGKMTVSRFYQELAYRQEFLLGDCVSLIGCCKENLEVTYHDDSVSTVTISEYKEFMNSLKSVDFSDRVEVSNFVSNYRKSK
# PDI turbidity = blocks human protein disulfide isomerase activity | inhibition, % at 10 µM | PDI insulin aggregation turbidity, A650, 90 min | AID 588391 | hit rate 0.052% among 350,000;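 active = mean inhibition across replicates of 30% or more, whatever share of single replicates reach that level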
# ERp5 block = ERp5 (human) disulfide isomerase inhibition; Q15084; ERp5 insulin aggregation, absorbance 650 nm, 90 min; inhibition, % at 9.99 µM; hit rate 0.05% among 350,000; AID 651711;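 active = mean replicate inhibition above about 25%, with every replicate also reaching it, limit read from the data, passing the limit was not always enough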
# Efflux pump inh = blocks antifungal efflux pumps in multiplex yeast assay; inhibition, % at 10 µM; hit rate 0.44% among 330,000; AID 485275; S. cerevisiae Candida pump triplex, Nile Red efflux;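 active = plate passing quality check with inhibition over a set limit, or well fluorescence over plate mean plus 4 SD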;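 note: Nile Red retained in pooled yeast measured as flow cytometry median fluorescence; 0% = buffer negative control and 100% = Enniatin B positive control; higher means more Nile Red kept so more efflux inhibition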
# PvdQ inh = P. aeruginosa PvdQ acylase inhibition. purified PvdQ acylase, fluorescence plate reader. inhibition, % at 10 µM. hit rate 0.063% among 340,000; in the data active = inhibition above about 30%, passing the limit was not always enough;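 note: 0% = vehicle neutral wells and 100% = reference inhibitor wells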
# Yeast cmpd fluor = flagged as fluorescent in efflux inhibitor counter-screen. shares compounds with Efflux pump inh. S. cerevisiae AD/pABC3, compound fluorescence, flow cytometry. fluorescence ratio to DMSO, % at 10 µM. hit rate 4% among 1,700;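 active = fluorescence ratio to DMSO above its plate's cutoff, the plate mean ratio plus 5 SD, cut at about 210% in these data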;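 note: unstained yeast with no Nile Red so the signal is compound autofluorescence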
# Mdr1 pump inh = blocks the Candida albicans Mdr1 efflux pump in yeast; shares compounds with Efflux pump inh; S. cerevisiae AD/CaMDR1, Nile Red efflux, flow cytometry; inhibition, % at 10 µM; hit rate 1% among 1,700; in the data active = inhibition above about 26%;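 note: 0% = DMSO vehicle and 100% = reference inhibitor; higher means more Nile Red retained so more efflux inhibition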
# CaCdr2 efflux inh = inhibitors of Candida albicans Cdr2 efflux pump | Nile Red retention ratio vs DMSO, % at 10 µM | shares compounds with Efflux pump inh | S. cerevisiae AD/CaCDR2, Nile Red retention, flow cytometry | AID 588520 | hit rate 4% among 1,700; in the data active = Nile Red retention ratio vs DMSO above about 190%;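 note: higher ratio means more blocking of Cdr2 efflux of the dye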
# CaCdr1 efflux inh = Candida Cdr1 efflux pump inhibition. AID 588522. inhibition, % at 10 µM. hit rate 1% among 1,700. shares compounds with Efflux pump inh. S. cerevisiae AD/CaCDR1, Nile Red efflux, flow cytometry;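 active = inhibition above the screen-wide mean plus twice its standard deviation, cut at about 32% in these data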
# * hit, by the source's call; . = no result given; + = active, no number. Compounds with a hit are over-represented: about 0.54% of the library has one in this group of screens.
SMILES,Rtt109 HAT inh,PDI turbidity,ERp5 block,Efflux pump inh,PvdQ inh,Yeast cmpd fluor,Mdr1 pump inh,CaCdr2 efflux inh,CaCdr1 efflux inh
CCN(CC)Cc1c(O)ccc2c(=O)c(-c3ccccc3)coc12,-11,0,-4,1.2*,-2,93,0,94,0
O=C(C[C@H]1C=C[C@H](NC(=O)c2ccncc2)[C@@H](CO)O1)Nc1ccccc1,.,.,-8,.,.,.,.,.,.
Cc1ccc(N(C(=O)Cn2nnc(-c3ccccc3)n2)C(C(=O)NC2CCCCC2)c2ccccn2)cc1C (stereo not given),-2,4,5,0,0,.,.,.,.
O=C(C1CCCC1)N1CC2(C1)[C@@H](c1ccccc1)[C@H](CO)N2C(=O)CC1CC1,.,.,-5,.,.,.,.,.,.
Cc1ccc2c(c1)[C@H]1[C@H](CO2)[C@H](c2ccccc2)[C@]2(C)C(=O)Nc3cc(F)c(F)cc3C(=O)N12,2,3,-8,0,-15,101,0,98,0
O=C(O)c1ccc(/C=C2/SC(=S)N(Cc3ccccc3)C2=O)cc1,-3,-2,3,0,-13,.,.,.,.
COc1cccc(/C=N/NC(=O)C[n+]2ccccc2)c1O,5,2,.,0,-10,.,.,.,.
O=C(NCC[C@H]1CC[C@H](NC(=O)C2CC2)[C@H](CO)O1)c1ccc(F)cc1,.,.,-3,.,.,.,.,.,.
Cc1cc(C)c(NC(=O)Cn2c(=O)n(Cc3ccco3)c(=O)c3ccccc32)c(C)c1,10,-1,.,1.1*,-4,100,0,97,0
Cc1ccnc(N2C(=O)c3cccc4c([N+](=O)[O-])ccc(c34)C2=O)c1,1,-1,-4,0.9*,-12,216,1,129,1
COc1ccc2c(-c3ccc(OCCN4CCCCC4)cc3)c(-c3ccccc3OC)sc2c1,-6,5,.,1,-11,100,0,99,0
O=C(C[C@H]1CC[C@H]2[C@@H](COC[C@@H](O)CN2Cc2cc(F)ccc2F)O1)NCc1ccc(F)cc1,.,.,2,.,.,.,.,.,.
CC(=O)c1c(C)[nH]c(-c2ccccc2)c1C,1,-4,1,8.0*,7,98,0,105,0
O=C(C1CCOCC1)N1CC2(C1)[C@@H](c1ccccc1)[C@@H](CO)N2CCC(F)(F)F,.,.,0,.,.,.,.,.,.
CCCCOc1ccc(C(=O)N/C(=C\c2ccc([N+](=O)[O-])cc2)C(=O)OCc2ccco2)cc1,1,3,.,0.4*,-2,155,2,116,0
O=S(=O)(Nc1ccc(-c2ccc(N3CCOCC3)nn2)cc1)c1ccc(Cl)c(Cl)c1,15,-8,1,0.8*,-4,102,0,114,0
C[n+]1ccccc1N1CCN(c2ccccc2Cl)CC1,1,3,.,0,23,.,.,.,.
Oc1ccccc1C=NN1CCCCCC1,-6,-5,-7,.,-9,.,.,.,.
O=C(O)c1cc(Br)ccc1NS(=O)(=O)c1cccc2nsnc12,-4,7,-8,0,-5,.,.,.,.
CO[C@H]1CN(C)C(=O)c2ccc(NC(=O)C3CC3)cc2OC[C@H](C)N(C(=O)c2ccccn2)C[C@H]1C,.,.,3,.,.,.,.,.,.
Cc1cc(S(=O)(=O)N2CCOCC2)ccc1OCC(=O)Nc1ccc(Br)cc1F,3,10,-5,0.9*,-9,110,0,96,0
CCCCn1c(=N)n(CC(O)COc2ccc(C)cc2)c2ccccc21 (stereo not given),4,-3,.,1.2*,-16,116,0,110,0
COc1cccc(-c2sc3ccc(OC)cc3c2-c2ccc(OCCN3CCCC3)cc2)c1,4,10,.,73*,-11,95,0,+,0
Cc1cc(C(F)(F)F)cc(NNC(=O)NC(=O)c2ccc(Cl)cc2)n1,-2,-6,1,1.3*,4,102,0,106,0
O=C(C[C@@H]1C=C[C@@H](NC(=O)C2CCOCC2)[C@H](CO)O1)Nc1ccccc1,.,.,1,.,.,.,.,.,.
SMILES,Rtt109 HAT inh,PDI turbidity,ERp5 block,Efflux pump inh,PvdQ inh,Yeast cmpd fluor,Mdr1 pump inh,CaCdr2 efflux inh,CaCdr1 efflux inh
COc1ccc(S(=O)(=O)Nc2ccc(O)c(Sc3ncn[nH]3)c2)cc1,2,-5,.,0,11,81,0,95,0
CCOC(=O)C(NC(=O)c1cccc(Cl)c1)(Nc1nnc(C)s1)C(F)(F)F (stereo not given),1,-14,.,9.7*,-9,106,0,108,0
CCCn1c(C)cc(/C=C(\C#N)C(=O)OCC(=O)NC(=O)NC(C)(C)C)c1C,0,1,.,0,-3,.,.,.,.
Nc1c(N(CCC2=CCCCC2)C(=O)CCCOc2ccccc2)c(=O)[nH]c(=O)n1Cc1ccccc1,6,4,2,0,-17,.,.,.,.
Cc1sc2ncnc(SC(C)C(=O)N3c4ccccc4Sc4ccccc43)c2c1C (stereo not given),12,-9,-3,15*,-23,103,0,83,0
Cc1ccc(NC(=O)COc2ccc(N(C)S(=O)(=O)c3ccc(F)cc3)cc2)cc1,6,0,2,0.8*,-9,87,0,104,0
O=C(CSc1ncccc1C(=O)O)NC12CC3CC(CC(C3)C1)C2,1,-2,-10,0.5*,-9,104,0,104,0
CCC(=O)N1CCN(c2ccc(Cl)cc2NC(=O)c2ccc3c(c2)OCCO3)CC1,12,4,.,0.8*,-18,104,0,98,0
O=C(C[C@@H]1C=C[C@@H](NC(=O)C2CCOCC2)[C@@H](CO)O1)NCc1ccccc1Cl,.,.,3,.,.,.,.,.,.
O=C(COC(=O)c1ccc(Br)cc1)NCCN1C(=O)CSC1=O,-6,5,-2,0,-12,112,0,99,0
O=C(CCl)Nc1ccc2c(c1)OCO2,8,7,-3,1.2*,-15,82,0,91,0
CSc1cccc(NS(=O)(=O)c2cn(C)cn2)c1,30,-1,1,1.3*,3,99,0,80,0
Cc1c(NC(=O)Cn2ccc([N+](=O)[O-])n2)c(=O)n(-c2ccccc2)n1C,6,-4,.,0.5*,-12,105,0,101,0
COc1cccc(-c2cnc3c(c2)C(=O)N([C@@H](C)CO)C[C@H](C)[C@H](CN(C)Cc2ccncc2)O3)c1,.,.,-1,.,.,.,.,.,.
CCCNC(=O)Nc1ccc2c(c1)OC[C@@H](C)N(C(C)=O)C[C@@H](C)[C@H](OC)CN(C)C2=O,.,.,-1,.,.,.,.,.,.
Fc1ccc(-c2csc3ncnc(N4CCN(Cc5ccccc5)CC4)c23)cc1,3,-1,-12,0,-15,.,.,.,.
Cc1cc(/C=C(\C#N)C(=O)NCCc2c[nH]c3ccccc23)c(C)n1C,.,10,4,0,6,.,.,.,.

# Screens: PubChem BioAssay, several laboratories
